Reference: PubChem BioAssay (Tox21)
Results filed as inconclusive are left out. Activity calls are given as the source filed them. Unless noted, calls come from the whole dose curve; as a rule, active = well fitted curve in the direction sought with a large enough effect in the repeat runs; inconclusive = weak or mixed curves; inactive = no such curve, though single readings can be large; an effect the other way counts as inactive or inconclusive.

Columns and labels:
[1] = qHTS assay for small molecule agonists of the p53 signaling pathway (AID 651631; calls by dose curve; note: nearly all actives have a fitted effect of over 15% in size; note: potency is the fitted concentration of half-maximal effect)
Summary of the method: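 HCT-116 cells carrying a beta-lactamase reporter under p53 response elements were dosed with compound for 16 h at 37 °C. LiveBLAzer B/G FRET substrate was then added for 2 h at room temperature, and fluorescence intensity was read to detect pathway agonism.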

[2] = qHTS assay for small molecule agonists of the p53 signaling pathway - cell viability (AID 651633; calls by dose curve; note: nearly all actives have a fitted effect of over 30% in size; note: potency is the fitted concentration of half-maximal effect)
Summary of the method: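 Viability counter-read: CellTiter-Glo luminescence (30 min, room temperature) in the same p53RE-bla plates. These plates had been exposed to compounds for 16 h at 37 C.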

[3] = qHTS assay for small molecules that induce genotoxicity in human embryonic kidney cells expressing luciferase-tagged ATAD5 - cell viability (AID 651634; calls by dose curve; note: nearly all actives have a fitted effect of over 25% in size; note: potency is the fitted concentration of half-maximal effect)
Summary of the method: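 After 15.5 hr incubation with compound at 37C, 5% CO2, HEK293T ATAD5-luciferase cells received CellTiter-Fluor reagent; fluorescence intensity was quantified following 30 min at 37C.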

[4] = qHTS assay for small molecule disruptors of the mitochondrial membrane potential - cell viability (AID 720634; calls by dose curve;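 note: human HepG2 liver cancer cells; series mostly up to about 83 µM; nearly all actives have a fitted effect of over 20% in size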)
Summary of the method: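 ATP-based luminescent viability readout (CellTiter-Glo, 30 min, room temperature) in HepG2 cells multiplexed with the m-MPI membrane potential dye; compound exposure lasted 1 hr at 37 C.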

[5] = qHTS assay for small molecule disruptors of the mitochondrial membrane potential (AID 720635); note: potency is the fitted concentration of half-maximal effect
Summary of the method: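 Mitochondrial membrane potential tracked with Mito-MPS dye, red aggregates (ex 540/em 590 nm) against green monomers (ex 490/em 535 nm). Compound treatment 1 hr at 37C, dye 30 min in HepG2.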

[6] = qHTS assay to test for compound auto fluorescence at 590 nm (red) in HepG2 cells (AID 720674)
Summary of the method: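 1 hr compound incubation on HepG2 cells, 37 C, 5% CO2; plate read ex 540 nm / em 590 nm; intensities reported as Rose Bengal sodium equivalents.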

[7] = qHTS assay to test for compound auto fluorescence at 460 nm (blue) in HEK293 cells (AID 720678)
Summary of the method: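 Cells were seeded and left to adhere for 4-5 hr at 37C. Compounds were then pin-transferred. After an overnight incubation at 37C under 5% CO2, intrinsic fluorescence at 405/460 nm was measured and referenced to triamterene.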

[8] = qHTS assay to test for compound auto fluorescence at 590 nm (red) in HEK293 cells (AID 720679)
Summary of the method: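 Each well held 2,000 HEK293 cells in medium containing 10% dialyzed FBS. Following 4-5 hr attachment at 37C, 23 nL test compound or DMSO was added; plates sat overnight, and red fluorescence (540/590nm) was recorded.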

[9] = qHTS assay for small molecules that induce genotoxicity in human embryonic kidney cells expressing luciferase-tagged ATAD5 (AID 651632); note: nearly all actives have a fitted effect of over 15% in size; note: potency is the fitted concentration of half-maximal effect
Summary of the method: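 Quantitative HTS in HEK293T expressing luciferase-tagged ATAD5, whose levels rise upon DNA damage. Exposure ran 16 hr at 37C and 5% CO2, with luminescence read 30 min after Amplite addition at room temperature.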

[10] = qHTS assay to test for compound auto fluorescence at 535 nm (green) in HepG2 cells (AID 720675)

Measured: Potency

CCCC(=O)Nc1ncnc2c1ncn2[C@@H]1O[C@@H]2COP(=O)(O)O[C@H]2[C@H]1OC(=O)CCC
not listed: [9] | [10]
inactive: all other assays above

CCCCC(=O)OCC(=O)[C@]1(O)Cc2c(O)c3c(c(O)c2[C@@H](O[C@H]2C[C@H](NC(=O)C(F)(F)F)[C@H](O)[C@H](C)O2)C1)C(=O)c1c(OC)cccc1C3=O
active: [1] 4.22 µM | [9] 3.35 µM | [5] 1.19 µM
not listed: [2] | [3]
inactive: all other assays above

CCCC1C(=O)N2C(N(C)C)=Nc3ccc(C)cc3N2C1=O (centres undefined)
not listed: [9]
inactive: all other assays above

Cc1cc(Nc2ccccc2C(=O)O)ccc1Cl
active: [1] 15 µM | [2] 7.5 µM | [5] 11.9 µM
not listed: [9]
inactive: all other assays above

CCCCCCCCCCCCOCCCN
not listed: [9]
inactive: all other assays above

CCC(C)C(C(=O)OCC[N+](C)(CC)CC)c1ccccc1 (centres undefined)
not listed: [9]
inactive: all other assays above

CC(NNC(=O)c1ccccc1)c1ccccc1 (centres undefined)
active: [5] 24.8 µM
not listed: [9]
inactive: all other assays above

O=C(c1cc2ccccc2o1)N1CCN(Cc2ccccc2)CC1
not listed: [8] | [9]
inactive: all other assays above

OCCO[C@@H]1[C@@H](O)[C@H](O)[C@@H](CO)O[C@@H]1O
not listed: [9]
inactive: all other assays above

C[C@@H]1C[C@H]2[C@@H]3CCC4=CC(=O)C=C[C@]4(C)[C@@]3(F)[C@@H](O)C[C@]2(C)[C@@]1(O)C(=O)COC(=O)c1cccc(S(=O)(=O)O)c1
not listed: [5] | [9]
inactive: all other assays above

CN[C@@H]1[C@@H](O)[C@@H](O[C@@H]2[C@@H](O)[C@H](O[C@H]3O[C@H](CN)[C@@H](O)[C@H](O)[C@H]3O)[C@@H](N)C[C@H]2NC(=O)C(O)CN)OC[C@]1(C)O (some centres undefined)
not listed: [9]
inactive: all other assays above

COc1cc([C@@H]2c3cc4c(cc3C(O[C@@H]3O[C@@H]5COC(c6cccs6)O[C@H]5[C@H](O)[C@H]3O)C3COC(=O)[C@@H]32)OCO4)cc(OC)c1O (some centres undefined)
active: [1] 0.376 µM
not listed: [2] | [5]
inactive: all other assays above

CCOC(=O)CN[C@@H](C(=O)N1CC[C@H]1C(=O)NCc1ccc(/C(N)=N/O)cc1)C1CCCCC1
not listed: [9]
inactive: all other assays above

O=P(O)(O)OC(CO)CO
not listed: [8] | [9]
inactive: all other assays above

CC(=O)OCC(=O)[C@@]12OC3(CCCC3)O[C@@H]1C[C@H]1[C@@H]3CCC4=CC(=O)C=C[C@]4(C)[C@@]3(F)[C@@H](O)C[C@@]12C
active: [5] 29.8 µM
not listed: [9]
inactive: all other assays above

CC(=O)c1ccc2c(c1)N(CCCN1CCN(CCO)CC1)c1ccccc1S2
not listed: [3] | [4] | [5]
inactive: all other assays above

Cc1c(N)nc(C(CC(N)=O)NCC(N)C(N)=O)nc1C(=O)NC(C(=O)NC(C)C(O)C(C)C(=O)NC(C(=O)NCCc1nc(-c2nc(C(=O)NCCCN[C@@H](C)c3ccccc3)cs2)cs1)C(C)O)C(O[C@@H]1O[C@@H](CO)[C@@H](O)[C@H](O)[C@@H]1O[C@H]1O[C@H](CO)[C@@H](O)[C@H](OC(N)=O)[C@@H]1O)c1cnc[nH]1 (some centres undefined)
active: [1] 0.15 µM
not listed: [9]
inactive: all other assays above

C[C@]12C=CC(=O)C=C1CC[C@@H]1[C@@H]2[C@@H](O)C[C@@]2(C)[C@H]1CC[C@]2(O)C(=O)COC(=O)CCC(=O)O
not listed: [9]
inactive: all other assays above

Cc1ccc(/C(=C\CN2CCCC2)c2cccc(/C=C/C(=O)O)n2)cc1
not listed: [5] | [9]
inactive: all other assays above

COc1cc(C)c(/C=C/C(C)=C/C=C/C(C)=C/C(=O)O)c(C)c1C
active: [1] 29.8 µM
not listed: [2] | [4]
inactive: all other assays above

NC(=S)N=Nc1ccc(NN=C(N)N)cc1
active: [3] 26.6 µM | [5] 2.98 µM
not listed: [2]
inactive: all other assays above
